Measured values reported in PMC7862700, “An all-to-all approach to the identification of sequence-specific readers for epigenetic DNA modifications on cytosine”.

How the values were obtained:
Assay in all cases: DAPPL (digital affinity profiling via proximity ligation, sequencing); 10 mM Tris-HCl pH 7.5, 50 mM NaCl, 1 mM DTT, 4% glycerol, room temperature, 30 min; GST-TFs on glutathione beads, 16-mer random dsDNA library, 0.1% formaldehyde crosslink after washing; high values mean tight binding
Settings in all cases: protein: recombinant; tags: N-terminal GST; dsDNA, one strand shown
ERF = molecular target: T1, ERF (Homo sapiens, UniProt P50548 1-548)
T1 sequence: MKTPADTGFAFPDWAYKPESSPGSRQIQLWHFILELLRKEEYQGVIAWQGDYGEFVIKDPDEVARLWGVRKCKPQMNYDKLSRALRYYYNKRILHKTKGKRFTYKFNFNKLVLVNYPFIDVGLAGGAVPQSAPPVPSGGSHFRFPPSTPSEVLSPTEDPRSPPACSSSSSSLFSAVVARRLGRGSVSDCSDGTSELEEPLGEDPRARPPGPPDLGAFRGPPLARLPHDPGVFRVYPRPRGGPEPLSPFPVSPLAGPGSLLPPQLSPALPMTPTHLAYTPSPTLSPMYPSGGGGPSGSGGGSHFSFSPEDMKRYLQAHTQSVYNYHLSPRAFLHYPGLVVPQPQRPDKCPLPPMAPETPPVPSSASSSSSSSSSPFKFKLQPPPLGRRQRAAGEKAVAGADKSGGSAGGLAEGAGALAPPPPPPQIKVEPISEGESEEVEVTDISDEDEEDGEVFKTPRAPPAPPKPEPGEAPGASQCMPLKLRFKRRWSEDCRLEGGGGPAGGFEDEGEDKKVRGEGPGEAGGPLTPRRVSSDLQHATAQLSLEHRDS
How it was run: (§1)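 Sequencing on an Illumina NextSeq500 followed washing, crosslinking with 0.1% formaldehyde, proximity ligation (BsaI/T4 ligase, 1 h, 37 °C) and PCR amplification of pools that had been incubated for 30 min at room temperature with 200 nmole of a random double-stranded 16-mer DNA library in Tris/NaCl/DTT/glycerol buffer. Each pool held DNA-barcoded human transcription factors, expressed in yeast as GST fusions and captured on glutathione beads, plus a tag-only sample. Binding signal is a hexamer's read frequency for a factor divided by its frequency in the tag-only sample.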

ETV3L = molecular target: T2, ETV3L (Homo sapiens, UniProt Q6ZN32 1-361)
T2 sequence: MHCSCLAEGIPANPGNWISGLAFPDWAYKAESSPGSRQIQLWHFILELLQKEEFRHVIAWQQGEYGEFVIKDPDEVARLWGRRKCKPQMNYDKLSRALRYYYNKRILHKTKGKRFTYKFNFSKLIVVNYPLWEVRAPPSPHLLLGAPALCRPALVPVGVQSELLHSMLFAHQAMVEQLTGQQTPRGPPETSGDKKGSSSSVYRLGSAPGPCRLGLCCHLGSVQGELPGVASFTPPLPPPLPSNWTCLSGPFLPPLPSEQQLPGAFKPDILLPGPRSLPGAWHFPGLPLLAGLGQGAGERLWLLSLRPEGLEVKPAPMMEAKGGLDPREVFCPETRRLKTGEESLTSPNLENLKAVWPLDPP
How it was run: as §1

ETS2 = molecular target: T3, ETS2 (Homo sapiens, UniProt P15036 1-469)
T3 sequence: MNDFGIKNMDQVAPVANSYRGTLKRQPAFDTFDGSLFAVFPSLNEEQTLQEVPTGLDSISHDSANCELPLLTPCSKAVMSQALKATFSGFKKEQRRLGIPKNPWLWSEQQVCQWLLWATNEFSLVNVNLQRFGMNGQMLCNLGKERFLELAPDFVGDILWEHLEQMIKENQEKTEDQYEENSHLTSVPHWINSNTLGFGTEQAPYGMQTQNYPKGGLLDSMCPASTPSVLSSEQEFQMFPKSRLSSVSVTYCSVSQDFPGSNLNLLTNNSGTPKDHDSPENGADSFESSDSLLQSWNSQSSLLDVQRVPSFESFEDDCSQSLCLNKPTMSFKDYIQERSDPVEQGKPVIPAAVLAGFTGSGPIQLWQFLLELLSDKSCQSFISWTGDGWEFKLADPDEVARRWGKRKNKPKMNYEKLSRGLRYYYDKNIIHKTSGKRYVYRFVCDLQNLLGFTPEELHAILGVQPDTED
How it was run: as §1

SPDEF = molecular target: T4, SPDEF (Homo sapiens, UniProt O95238 1-335)
T4 sequence: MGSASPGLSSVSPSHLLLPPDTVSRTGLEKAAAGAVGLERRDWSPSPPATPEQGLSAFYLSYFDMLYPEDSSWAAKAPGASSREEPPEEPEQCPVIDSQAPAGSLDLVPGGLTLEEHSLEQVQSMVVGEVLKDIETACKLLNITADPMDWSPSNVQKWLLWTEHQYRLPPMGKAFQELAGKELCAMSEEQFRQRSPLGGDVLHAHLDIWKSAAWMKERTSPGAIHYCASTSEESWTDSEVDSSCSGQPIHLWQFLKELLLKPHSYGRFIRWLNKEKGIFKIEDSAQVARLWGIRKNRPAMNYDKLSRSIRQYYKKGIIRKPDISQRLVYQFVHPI
How it was run: as §1

ETV7 = molecular target: T5, ETV7 (Homo sapiens, UniProt Q9Y603 1-341)
T5 sequence: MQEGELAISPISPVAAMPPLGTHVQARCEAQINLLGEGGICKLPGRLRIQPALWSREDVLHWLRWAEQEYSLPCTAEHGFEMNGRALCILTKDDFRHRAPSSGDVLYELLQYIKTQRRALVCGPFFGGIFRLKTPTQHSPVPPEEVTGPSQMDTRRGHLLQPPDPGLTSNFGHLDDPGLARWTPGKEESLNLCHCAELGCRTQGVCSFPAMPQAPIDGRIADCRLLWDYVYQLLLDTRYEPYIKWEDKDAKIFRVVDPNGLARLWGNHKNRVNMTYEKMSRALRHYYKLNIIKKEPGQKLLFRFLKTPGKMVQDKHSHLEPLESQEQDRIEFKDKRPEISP
How it was run: as §1

ELF5 = molecular target: T6, ELF5 (Homo sapiens, UniProt Q9UKW6-2 1-255)
T6 sequence: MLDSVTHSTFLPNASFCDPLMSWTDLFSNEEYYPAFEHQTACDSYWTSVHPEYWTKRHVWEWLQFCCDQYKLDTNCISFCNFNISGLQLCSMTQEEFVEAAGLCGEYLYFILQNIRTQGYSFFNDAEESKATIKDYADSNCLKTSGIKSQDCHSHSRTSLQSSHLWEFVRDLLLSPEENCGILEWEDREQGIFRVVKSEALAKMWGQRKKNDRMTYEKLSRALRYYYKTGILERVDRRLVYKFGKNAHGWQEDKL
How it was run: as §1

ETV3 = molecular target: T7, ETV3 (Homo sapiens, UniProt P41162-2 1-143)
T7 sequence: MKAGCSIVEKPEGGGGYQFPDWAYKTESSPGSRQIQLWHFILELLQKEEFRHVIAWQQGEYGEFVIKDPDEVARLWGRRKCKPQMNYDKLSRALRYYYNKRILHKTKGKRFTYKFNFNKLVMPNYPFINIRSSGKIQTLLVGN
How it was run: as §1

ETV6 = ETV6 (Homo sapiens, UniProt P41212 1-452)
Sequence of ETV6 (P41212 whole entry): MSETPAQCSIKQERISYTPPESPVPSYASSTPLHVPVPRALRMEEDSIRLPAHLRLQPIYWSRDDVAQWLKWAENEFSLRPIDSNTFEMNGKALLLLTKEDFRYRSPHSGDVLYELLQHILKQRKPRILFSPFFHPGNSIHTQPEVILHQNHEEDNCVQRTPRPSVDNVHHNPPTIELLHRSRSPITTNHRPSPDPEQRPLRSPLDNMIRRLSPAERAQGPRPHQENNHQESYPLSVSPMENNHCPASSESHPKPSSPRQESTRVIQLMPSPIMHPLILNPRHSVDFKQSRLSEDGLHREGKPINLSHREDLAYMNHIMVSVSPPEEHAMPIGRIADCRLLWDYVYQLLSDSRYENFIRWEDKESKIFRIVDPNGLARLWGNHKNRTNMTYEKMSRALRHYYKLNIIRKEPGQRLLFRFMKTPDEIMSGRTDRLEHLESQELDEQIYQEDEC
How it was run: as §1

Sequence	binding signal (ERF)	binding signal (ETV3L)	binding signal (ETS2)	binding signal (SPDEF)	binding signal (ETV7)	binding signal (ELF5)	binding signal (ETV3)	binding signal (ETV6)
CGATAA	1.11 fold enrichment (6-mer frequency, TF over GST control)	1.09 fold enrichment (6-mer frequency, TF over GST control)	1.14 fold enrichment (6-mer frequency, TF over GST control)	1.02 fold enrichment (6-mer frequency, TF over GST control)	1.08 fold enrichment (6-mer frequency, TF over GST control)	1.03 fold enrichment (6-mer frequency, TF over GST control)	1.06 fold enrichment (6-mer frequency, TF over GST control)	1.09 fold enrichment (6-mer frequency, TF over GST control)
CCTGCA	1.08 fold enrichment (6-mer frequency, TF over GST control)	1.32 fold enrichment (6-mer frequency, TF over GST control)	1.26 fold enrichment (6-mer frequency, TF over GST control)	1.37 fold enrichment (6-mer frequency, TF over GST control)	1.24 fold enrichment (6-mer frequency, TF over GST control)	1.3 fold enrichment (6-mer frequency, TF over GST control)	1.22 fold enrichment (6-mer frequency, TF over GST control)	1.28 fold enrichment (6-mer frequency, TF over GST control)
CTCGAA	1.22 fold enrichment (6-mer frequency, TF over GST control)	1.24 fold enrichment (6-mer frequency, TF over GST control)	1.2 fold enrichment (6-mer frequency, TF over GST control)	1.11 fold enrichment (6-mer frequency, TF over GST control)	1.19 fold enrichment (6-mer frequency, TF over GST control)	1.17 fold enrichment (6-mer frequency, TF over GST control)	1.18 fold enrichment (6-mer frequency, TF over GST control)	1.12 fold enrichment (6-mer frequency, TF over GST control)
TGACGA	1.14 fold enrichment (6-mer frequency, TF over GST control)	1.07 fold enrichment (6-mer frequency, TF over GST control)	1.17 fold enrichment (6-mer frequency, TF over GST control)	1 fold enrichment (6-mer frequency, TF over GST control)	1.11 fold enrichment (6-mer frequency, TF over GST control)	1.04 fold enrichment (6-mer frequency, TF over GST control)	1.09 fold enrichment (6-mer frequency, TF over GST control)	1.16 fold enrichment (6-mer frequency, TF over GST control)
CCGATC	1.17 fold enrichment (6-mer frequency, TF over GST control)	1.13 fold enrichment (6-mer frequency, TF over GST control)	1.18 fold enrichment (6-mer frequency, TF over GST control)	1.22 fold enrichment (6-mer frequency, TF over GST control)	1.31 fold enrichment (6-mer frequency, TF over GST control)	1.1 fold enrichment (6-mer frequency, TF over GST control)	1.25 fold enrichment (6-mer frequency, TF over GST control)	1.17 fold enrichment (6-mer frequency, TF over GST control)
TCTACG	1.46 fold enrichment (6-mer frequency, TF over GST control)	1.4 fold enrichment (6-mer frequency, TF over GST control)	1.41 fold enrichment (6-mer frequency, TF over GST control)	1.33 fold enrichment (6-mer frequency, TF over GST control)	1.36 fold enrichment (6-mer frequency, TF over GST control)	1.35 fold enrichment (6-mer frequency, TF over GST control)	1.32 fold enrichment (6-mer frequency, TF over GST control)	1.2 fold enrichment (6-mer frequency, TF over GST control)
TTGTAG	1.14 fold enrichment (6-mer frequency, TF over GST control)	1.2 fold enrichment (6-mer frequency, TF over GST control)	1.17 fold enrichment (6-mer frequency, TF over GST control)	1.09 fold enrichment (6-mer frequency, TF over GST control)	1.12 fold enrichment (6-mer frequency, TF over GST control)	1.1 fold enrichment (6-mer frequency, TF over GST control)	1.13 fold enrichment (6-mer frequency, TF over GST control)	1.13 fold enrichment (6-mer frequency, TF over GST control)
CCTGCG	1.22 fold enrichment (6-mer frequency, TF over GST control)	1.49 fold enrichment (6-mer frequency, TF over GST control)	1.27 fold enrichment (6-mer frequency, TF over GST control)	1.23 fold enrichment (6-mer frequency, TF over GST control)	1.38 fold enrichment (6-mer frequency, TF over GST control)	1.3 fold enrichment (6-mer frequency, TF over GST control)	1.4 fold enrichment (6-mer frequency, TF over GST control)	1.35 fold enrichment (6-mer frequency, TF over GST control)
TGGAAT	1.22 fold enrichment (6-mer frequency, TF over GST control)	1.3 fold enrichment (6-mer frequency, TF over GST control)	1.3 fold enrichment (6-mer frequency, TF over GST control)	1.28 fold enrichment (6-mer frequency, TF over GST control)	1.27 fold enrichment (6-mer frequency, TF over GST control)	1.18 fold enrichment (6-mer frequency, TF over GST control)	1.24 fold enrichment (6-mer frequency, TF over GST control)	1.15 fold enrichment (6-mer frequency, TF over GST control)
GACCTA	1.09 fold enrichment (6-mer frequency, TF over GST control)	1.31 fold enrichment (6-mer frequency, TF over GST control)	1.19 fold enrichment (6-mer frequency, TF over GST control)	1.13 fold enrichment (6-mer frequency, TF over GST control)	1.2 fold enrichment (6-mer frequency, TF over GST control)	1.15 fold enrichment (6-mer frequency, TF over GST control)	1.07 fold enrichment (6-mer frequency, TF over GST control)	1.22 fold enrichment (6-mer frequency, TF over GST control)
TGCAAT	1.14 fold enrichment (6-mer frequency, TF over GST control)	1.12 fold enrichment (6-mer frequency, TF over GST control)	1.15 fold enrichment (6-mer frequency, TF over GST control)	1.15 fold enrichment (6-mer frequency, TF over GST control)	1.2 fold enrichment (6-mer frequency, TF over GST control)	1.1 fold enrichment (6-mer frequency, TF over GST control)	1.15 fold enrichment (6-mer frequency, TF over GST control)	1.17 fold enrichment (6-mer frequency, TF over GST control)
CGTCTC	1.49 fold enrichment (6-mer frequency, TF over GST control)	1.71 fold enrichment (6-mer frequency, TF over GST control)	1.58 fold enrichment (6-mer frequency, TF over GST control)	1.35 fold enrichment (6-mer frequency, TF over GST control)	1.44 fold enrichment (6-mer frequency, TF over GST control)	1.38 fold enrichment (6-mer frequency, TF over GST control)	1.48 fold enrichment (6-mer frequency, TF over GST control)	1.46 fold enrichment (6-mer frequency, TF over GST control)
ACAACA	1.31 fold enrichment (6-mer frequency, TF over GST control)	1.17 fold enrichment (6-mer frequency, TF over GST control)	1.18 fold enrichment (6-mer frequency, TF over GST control)	1.19 fold enrichment (6-mer frequency, TF over GST control)	1.23 fold enrichment (6-mer frequency, TF over GST control)	1.22 fold enrichment (6-mer frequency, TF over GST control)	1.27 fold enrichment (6-mer frequency, TF over GST control)	1.29 fold enrichment (6-mer frequency, TF over GST control)
GCTGAA	1.16 fold enrichment (6-mer frequency, TF over GST control)	1.13 fold enrichment (6-mer frequency, TF over GST control)	1.16 fold enrichment (6-mer frequency, TF over GST control)	1.17 fold enrichment (6-mer frequency, TF over GST control)	1.08 fold enrichment (6-mer frequency, TF over GST control)	1 fold enrichment (6-mer frequency, TF over GST control)	1.1 fold enrichment (6-mer frequency, TF over GST control)	1.09 fold enrichment (6-mer frequency, TF over GST control)
CAATTG	1.29 fold enrichment (6-mer frequency, TF over GST control)	1.2 fold enrichment (6-mer frequency, TF over GST control)	1.26 fold enrichment (6-mer frequency, TF over GST control)	1.12 fold enrichment (6-mer frequency, TF over GST control)	1.32 fold enrichment (6-mer frequency, TF over GST control)	1.21 fold enrichment (6-mer frequency, TF over GST control)	1.2 fold enrichment (6-mer frequency, TF over GST control)	1.23 fold enrichment (6-mer frequency, TF over GST control)
